In PubChem BioAssay AID485317 (Broad Institute, 2010):
Out of some 290,000 compounds screened, about 11,000 (3.8%) were called active.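 How the source made its calls: active means mean replicate inhibition above about 79%, with every replicate also reaching it (limit read from the data); inconclusive means only one of the two criteria met; inactive means mean below limit and not every replicate reaching it.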 The sample as a whole holds a higher share of actives than the screen did.

These compounds were tested against FAD-linked sulfhydryl oxidase ALR (Homo sapiens) (UniProt P55789) (assay: inhibitors of human ALR sulfhydryl oxidase, primary screen, biochemical, H2O2 detection, HRP-luminol luminescence, single point (AID 485317)). Conditions: purified ALR, DTT oxidation, stronger effect = higher value, concentration not given here.
FAD-linked sulfhydryl oxidase ALR (Homo sapiens), sequence (P55789 whole entry, looked up): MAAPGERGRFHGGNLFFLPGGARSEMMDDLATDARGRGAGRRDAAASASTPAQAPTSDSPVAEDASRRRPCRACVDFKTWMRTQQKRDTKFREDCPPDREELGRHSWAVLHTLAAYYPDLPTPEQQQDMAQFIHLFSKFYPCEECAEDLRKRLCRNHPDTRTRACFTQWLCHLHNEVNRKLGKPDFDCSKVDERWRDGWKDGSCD

Row | SMILES | inhibition
1 | COc1ccc(OCCCC(=O)Nc2cccc(S(=O)(=O)N3CCCCCC3)c2)cc1 | -4.87% (inactive)
2 | Cc1ccc(C)c(NC(=O)CN(C)C(=O)COc2ccc3ccccc3c2)c1 | -13.6% (inactive)
3 | COCCN(C(=O)CC1CCCCC1)c1c(N)n(CC(C)C)c(=O)[nH]c1=O | -3.39% (inactive)
4 | CNC[C@H]1Oc2c(NC(=O)C3CCCCC3)cccc2C(=O)N([C@H](C)CO)C[C@@H]1C | -1.07% (inactive)
5 | CCCOc1ccc(Cn2ccnc2)cc1[N+](=O)[O-] | -2.35% (inactive)
6 | O=C(NCc1ccccc1)c1ccc(CNc2c(N3CCCC3)c(=O)c2=O)cc1 | -1.76% (inactive)
7 | Clc1ccc(Nc2nc(-c3cccs3)cs2)nc1 | -1.13% (inactive)
8 | Cc1ccnc(N2CCCC(C(=O)Nc3cc(F)ccc3C)C2)n1 (stereo unspecified) | 87.3% (active)
9 | O=c1[nH]c(-c2ccccc2)c(-c2ccccc2)[nH]1 | 98.6% (active)
10 | Cc1cccc(C(=O)NCCCN(C)CCCNC(=O)c2cccc(C)c2)c1 | -2.47% (inactive)
11 | Cc1ccc(NC(=O)CSCC(=O)Nc2sccc2C#N)cc1 | 98.7% (active)
12 | Cc1cc(C)n2nc(C(=O)OCC(=O)N(C)CC(=O)Nc3ccc(F)cc3)nc2n1 | 2.76% (inactive)
13 | CC(=O)c1sc(NC(=O)CCN2C(=O)C3CC=CCC3C2=O)nc1-c1ccccc1 (stereo unspecified) | 1.73% (inactive)
14 | O=[N+]([O-])c1ccccc1Nc1ccc(O)cc1 | 99.6% (active)
15 | Cc1nonc1C(=O)N/N=C/c1ccc(O)cc1 | 99.2% (active)
16 | COc1ccc(S(=O)(=O)NCCCc2ccccc2)cc1 | -2.65% (inactive)

Row | SMILES | inhibition
17 | CN(C)C(=O)CSc1n[nH]c(-c2ccco2)n1 | -5.75% (inactive)
18 | C=CCSc1nnc2c(n1)-c1cccc3cccc-2c13 | 9.81% (inactive)
19 | Cc1cc(N2C(=O)C(O)=C(C(=O)c3ccc(C)o3)C2c2ccc(OCc3ccccc3)cc2)no1 (stereo unspecified) | 38.2% (inactive)
20 | CNC(C)C#Cc1ccc2sc3cc(OC)c(OC)cc3c(=O)c2c1 (stereo unspecified) | -24.4% (inactive)
21 | CCOc1ccc(NC(=O)CN(C)C(=O)Cn2c(=O)cnc3ccccc32)cc1OCC | -5.33% (inactive)
22 | O=C(Nc1cccc(-c2nc3ccccc3[nH]2)c1)c1ccc(C(=O)Nc2cccc(-c3nc4ccccc4[nH]3)c2)cc1 | -5.21% (inactive)
23 | CCC1(C)NC(=O)N(CC(=O)N2CCN(c3cccc(Cl)c3)CC2)C1=O (stereo unspecified) | 1.58% (inactive)
24 | Cc1nn(CC(=O)NCC2CCCO2)c(=O)c2cc3ccccc3n12 (stereo unspecified) | -2.19% (inactive)
25 | CCc1ccc(CN(C)C(=O)CCc2nnc(-c3ccc(-c4ccccc4)cc3)o2)nc1 | -6.23% (inactive)
26 | CCN(C(=O)CSc1nc2ccccc2n1CC)C1CCS(=O)(=O)C1 (stereo unspecified) | 9.23% (inactive)
27 | CCOc1ccccc1N=C1NC(=O)CS1 | -4.82% (inactive)
28 | CC(=O)NCCn1c(SCC(=O)Nc2ccc(C)cc2)nc2ccccc2c1=O | -3.53% (inactive)
29 | COc1cc(-c2c(-c3ccc4c(c3)OCO4)noc2C)ccc1F | 3.17% (inactive)
30 | O=C(O)c1n[nH]nc1-c1ccccc1 | -0.621% (inactive)
31 | Cc1ccc(-c2nn(-c3cccc(F)c3)cc2CNCCc2ccncc2)o1 | -14.7% (inactive)
